# Compound activity (PubChem BioAssay)
# The full list was thinned out, with hits kept by preference.
# HT1080 IDH1KD tx: toxicity to HT-1080 IDH1 knockdown cells (counter line). HT-1080 IDH1 knockdown viability, ATP luminescence, 48 h. Potency, µM (doses to about 46.1 µM), most hits filed as cytotoxic. hit rate 2% among 360,000
#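 IDH1KD HT-1080 cells, 750/well, RPMI + 5% FBS; compound pinned after 2 h settling; 48 h, 37 °C; CellTiter-Glo luminescence; % activity normalised to DMSO and no-cell wells; curves fitted, classed by r2 and efficacy.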
# HT1080-NT tox: kills 2HG-producing HT-1080-NT fibrosarcoma cells | HT-1080-NT fibrosarcoma viability, CellTiter-Glo ATP luminescence, 48 h | Potency, µM (series often up to 46.1 µM), most hits filed as cytotoxic | hit rate 1.6% among 360,000 | AID 686970;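 further: NT is the 2HG producing partner of a matched IDH1 knockdown line; nearly all actives have a fitted effect of over 55% in size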
#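 Luminescent CellTiter-Glo readout after 48 hours of compound exposure at 37 degrees C defined viability of HT-1080-NT cells. Activity was normalized to DMSO wells and cell-free media wells; concentration-response curves were fitted and assigned curve classes.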
# ALOX12 inh: ALOX12 (human) lipoxygenase inhibition; AID 1671190; Potency, µM (titrated, usually from 108 µM), hits mostly inhibitors; purified 12hLO, xylenol orange hydroperoxide absorbance; hit rate 1.1% among 580,000
# Target sequence (P18054 whole entry, looked up): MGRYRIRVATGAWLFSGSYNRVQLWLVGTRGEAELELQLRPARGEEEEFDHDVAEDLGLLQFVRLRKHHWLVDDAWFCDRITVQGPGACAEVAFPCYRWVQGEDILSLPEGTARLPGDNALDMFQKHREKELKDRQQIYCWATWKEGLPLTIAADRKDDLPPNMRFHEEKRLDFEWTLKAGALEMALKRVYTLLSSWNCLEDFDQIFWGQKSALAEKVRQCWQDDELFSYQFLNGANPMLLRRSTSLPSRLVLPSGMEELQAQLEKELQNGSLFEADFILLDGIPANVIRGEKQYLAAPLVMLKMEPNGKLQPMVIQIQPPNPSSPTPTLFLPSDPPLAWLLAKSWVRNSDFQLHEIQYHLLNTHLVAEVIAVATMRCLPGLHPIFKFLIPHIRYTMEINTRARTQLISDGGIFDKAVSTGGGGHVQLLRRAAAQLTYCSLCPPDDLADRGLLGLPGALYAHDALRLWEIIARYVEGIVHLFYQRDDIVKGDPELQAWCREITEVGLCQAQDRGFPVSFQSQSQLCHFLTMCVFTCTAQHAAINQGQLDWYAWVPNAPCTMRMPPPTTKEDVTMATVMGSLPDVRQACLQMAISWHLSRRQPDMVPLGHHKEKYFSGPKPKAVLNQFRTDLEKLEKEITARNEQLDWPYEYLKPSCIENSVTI
#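 Purified human 12hLO (150 nM final) in 25 mM Hepes, 0.01% Triton X-100, pH 7.0 was preincubated 15 min at room temperature with compound. Then 40 uM arachidonic acid was added, 30 min. Hydroperoxide was read by Fe-XO absorbance ratio 573/405 nm.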
# TDP1 cell noCPT: qHTS for Inhibitors of human tyrosyl-DNA phosphodiesterase 1 (TDP1): qHTS in cells in absence of CPT; DT40 Tdp1-/- hTDP1 cells, no CPT, ATP luminescence, 48 h; hit rate 15% among 420,000; Potency, µM (doses to about 46.2 µM), hits mostly inhibitors; further: nearly all actives have a fitted effect of over 55% in size
#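 Chicken DT40 Tdp1-/- cells stably complemented with human TDP1 were seeded at 400 cells/well with DMSO in place of 20 nM camptothecin. After compound pinning, cells grew at least 48 hr at 37 °C; viability read by CellTiter-Glo luminescence.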
# TDP1 cell CPT: growth inhibition of DT40 Tdp1-/-;hTDP1 cells with camptothecin (screen for TDP1 inhibitors); chicken DT40 Tdp1-/-;hTDP1 cells + 20 nM CPT, ATP luminescence, 48 h; Potency, µM (doses to about 46.2 µM), most hits filed as inhibitors; hit rate 12% among 420,000; AID 686979; further: nearly all actives have a fitted effect of over 55% in size
#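 Chicken DT40 Tdp1-/- cells stably complemented with human TDP1 were seeded at 400 cells/well in medium containing 20 nM camptothecin, exposed to pin-transferred compounds, and grown at 37 °C for at least 48 hr. Viability was read as ATP luminescence.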
# IL-1B inflam inh: blocks inflammasome-driven IL-1 beta release | THP-1 LPS/ATP IL-1B secretion, AlphaLISA, 16 h; stronger effect = lower value | activity change, % at 57.5 µM | hit rate 4.7% among 360,000 | AID 743279; in the data active means activity change below about -50%; inconclusive means mostly about -30% to -49%
#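 Secreted IL-1B measured by AlphaLISA bead assay after 16 h compound exposure of THP-1 cells; compounds (final up to 57.5 uM) added 1 h before LPS (250 ng/mL) and ATP (1.25 mM) stimulation; lower signal means less secretion.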
# Hits are given with their value; i = inactive; ? = inconclusive; nt = not tested or not shown; [ ] = remark or other dose. Unless noted, the call rests on the fitted dose curve; in most records, active means well fitted curve in the direction sought with a large enough effect; inconclusive means small, poorly fitted or top-dose-only effect, or another doubt; inactive means no such curve, though single readings can be large; an effect the other way counts as inactive or inconclusive.
SMILES,HT1080 IDH1KD tx,HT1080-NT tox,ALOX12 inh,TDP1 cell noCPT,TDP1 cell CPT,IL-1B inflam inh
O=C(NC(=O)c1cccc(F)c1)OC[C@@H]1CCCN2CCCC[C@H]12,i,i,i,i,i,i
CC1CC(C)CN(S(=O)(=O)c2ccc(NC(=O)c3ccc(=O)[nH]c3)cc2)C1 (stereo not drawn),5.17µM,5.8µM,i,2.91µM,3.26µM,i
O=[N+]([O-])c1cccnc1C1OCCO1,i,i,i,i,i,i
Cc1sc2ncnc(Sc3nnnn3-c3ccc(Cl)cc3)c2c1C,?,?,i,?,?,-69.5
CCN(CC)S(=O)(=O)c1cc([N+](=O)[O-])ccc1N/N=C(/C)c1cccs1,nt,nt,i,nt,nt,nt
O=C(CC1=C2CCCCC2N(Cc2ccc(F)cc2)C1=O)Nc1ccc(F)cc1 (stereo not drawn),nt,nt,i,nt,nt,nt
Cc1nnc(SCc2ccccc2Cl)c2cc3sccc3n12,nt,nt,i,?,?,nt
CC(=O)Nc1ccc(N2CCC(C)CC2)c([N+](=O)[O-])c1,i,?,i,i,i,i
CC(C)N(CC(N)=O)Cc1cccc2cccnc12,nt,nt,i,nt,nt,nt
CC(C)Oc1cc(F)ccc1-c1cc(C(=O)NC2CCCCC2)[nH]n1,i,i,i,?,21µM,i
COC(=O)N(C)Cc1ccc(-c2ccccc2)cc1,nt,nt,i,nt,nt,nt
CN(C)C1(c2nnnn2-c2ccc3c(c2)OCCO3)C2CC3CC(C2)CC1C3 (stereo not drawn),nt,nt,i,nt,nt,nt
CCOc1ccc(NC(=S)N=Nc2c(O)[nH]c3ccccc23)cc1,?,?,i,7.3µM,9.2µM,i
Cc1ccc(NS(=O)(=O)c2ccc(-n3cccn3)cc2)c(Cl)c1,i,i,i,?,?,i
COc1ccc(CNC(=O)c2cccc(S(=O)(=O)N3CCCCC3)c2)cc1OC,i,i,i,?,13µM,i
O=C(CSc1nc2cc(Cl)ccc2s1)NC1CCCCC1,nt,nt,i,nt,nt,nt
C=CCSc1n[nH]c(-c2ccc(OCCC)cc2)n1,8.9µM,7.1µM,i,16µM,29µM,i
CCCCCC(=O)Nc1cc(S(=O)(=O)N2CCOCC2)ccc1N1CCN(C)CC1,i,i,?,i,i,i
COc1ccc(-c2noc(CSc3nc4ccc(Cl)cc4o3)n2)cc1,nt,nt,i,nt,nt,nt
C[S+](=O)([O-])N1CC2(Cc3ccccc31)CN([S+](=O)([O-])c1cccs1)C2,nt,nt,i,nt,nt,nt
CCC(C(=O)NCc1ccc(C)cc1)N1C(=O)CCn2nc(C)cc21 (stereo not drawn),nt,nt,i,nt,nt,nt
Cc1ccc(C)c(Cn2c(=O)n(CCCCC(=O)NCc3ccccc3Cl)c(=O)c3ccccc32)c1,nt,nt,i,7.3µM,7.3µM,nt
CC(C)(C)c1ccc(OCc2ccc(C(=O)N/N=C3\CC4CC=CC34)cc2)cc1 (stereo not drawn),?,?,i,15µM,13µM,i
COCCN1C(=O)c2ccccc2C(C(=O)Nc2nc(C)c(C)s2)C12CCCCC2 (stereo not drawn),nt,nt,i,nt,nt,nt
O=C1OC(Nc2ccc3c(c2)OCO3)c2ccccc21 (stereo not drawn),18µM,?,?,13µM,22µM,-124
SMILES,HT1080 IDH1KD tx,HT1080-NT tox,ALOX12 inh,TDP1 cell noCPT,TDP1 cell CPT,IL-1B inflam inh
CCOC(=O)C1=C(C)NC(C)=C(C(=O)OC)C1c1ccco1 (stereo not drawn),i,i,i,i,i,i
Cc1nc2cnc3ccc(C#Cc4cccnc4)cc3c2n1-c1ccc(C(C)(C)C#N)cc1,nt,nt,i,nt,nt,nt
CCn1c(-c2ccccc2)c[nH]c1=S,i,i,?,?,i,i
CCOC(=O)NC(CNC(=O)c1cc(C)ccc1C)CC(C)C (stereo not drawn),nt,nt,i,nt,nt,nt
CC(C1CC2CCC1C2)n1c(-c2cccs2)n[nH]c1=S (stereo not drawn),i,i,44.7µM,?,?,i
CCCOc1ccc(C2C(C(=O)c3ccc(C)o3)=C(O)C(=O)N2Cc2ccco2)cc1 (stereo not drawn),i,i,?,?,?,i
COc1ccc(OC)c(NS(=O)(=O)c2ccc(NC(C)=O)cc2)c1,i,i,i,?,i,i
CC(=NCCc1c(C)[nH]c2ccc(OC(F)(F)F)cc12)C1=C(O)CC(c2ccccc2)CC1=O (stereo not drawn),?,?,i,3.26µM,4.61µM,i
CCCCn1c(NCc2ccccc2O)nc2ccccc21,i,i,i,?,?,?
C/C(=N/O)c1cc(Cl)ccc1O,nt,nt,i,nt,nt,nt
COc1ccc(NC(=O)Cn2cccc2-c2nc(-c3ccc4c(c3)OCO4)no2)cc1,nt,nt,i,nt,nt,nt
Cc1ccc(N(C)S(=O)(=O)c2cccc(C(=O)OCC(=O)c3c(N)n(C)c(=O)n(C)c3=O)c2)cc1,i,i,i,18.4µM,?,i
O=C1CCCCN1CC(=O)N1CCCC(Nc2ccc(F)c(F)c2)C1 (stereo not drawn),i,i,i,?,20.6µM,i
Nc1nc(N)c2c(Oc3ccc(F)cc3)cccc2n1,nt,nt,nt,1.78µM,12.6µM,nt
CN1c2cc(C(=O)N3CCc4ccccc4C3)ccc2C(=O)N2CCCCC21 (stereo not drawn),nt,nt,i,nt,nt,nt
Cc1ccc2oc(-c3cccc(N)c3)nc2c1,i,i,i,?,i,i
O=C(O)COc1ccccc1C=NNc1ccc([N+](=O)[O-])cc1S(=O)(=O)Nc1ccc(Cl)cc1,i,i,35µM,i,i,i
Cc1ccsc1/C=C/C1=Cc2c(sc(NC(=O)CSc3n[nH]c(N)n3)c2C#N)C(C)(C)C1,13µM,22µM,?,15µM,23µM,-63
COc1ccccc1CNC(=O)CSc1nc2ccccc2c(=O)n1CCCN1CCOCC1,i,i,i,i,i,i
Cc1onc(-c2ccccc2)c1C(=O)N1CCCc2ccccc21,i,i,i,16µM,?,i
CCOc1ccccc1NC(=O)C1CCCN(S(=O)(=O)c2cccc3cccnc23)C1 (stereo not drawn),i,i,i,?,?,i
CCCc1nnc(NS(=O)(=O)c2ccccc2)s1,i,i,i,i,?,i
O=C(NCC(=O)N(Cc1ccsc1)C1CC1)c1ccccc1,nt,nt,i,nt,nt,nt
O=C(Cn1cnc2c(cnn2-c2ccc(F)cc2)c1=O)NCc1ccco1,18.4µM,?,i,5.8µM,2.91µM,i
O=C(CC1CCCCC1)Nc1ccc2c(c1)-c1ccccc1C2,nt,nt,i,nt,nt,nt
CCOc1ccc(CCN2C(=S)N([C@@H](Cc3ccc(O)cc3)CN3CCC[C@@H]3CN3C(=S)NC[C@@H]3CC(C)C)C[C@@H]2Cc2ccccc2)cc1,i,i,?,5.2µM,4.6µM,i
CCOCCCNC(=O)CC1CC2CCC1C2 (stereo not drawn),nt,nt,i,nt,nt,nt
